This passage reports Potency and fluorescence, % of fluorescent control results from PubChem BioAssay (Tox21).

Active and inactive are the calls of the source. Entries that show only a call come without a potency. The call rests on the fitted dose curve; in most records, active means well fitted curve in the direction sought with a large enough effect in the repeat runs; inconclusive means weak or mixed curves; inactive means flat fitted curve, though single readings scatter.

The nature of the assay: qHTS assay to test for compound auto fluorescence at 460 nm (blue) in HepG2 cell free culture (AID 720685). The following applies: Cell-free culture medium, blue autofluorescence 405/460 nm; series mostly up to 91.3 µM. The text has this:
U.S. Tox21 Program National Center for Advancing Translational Sciences [NCATS] NIH Chemical Genomics Center [NCGC] U.S. Environmental Protection Agency [EPA] National Institutes of Environmental Health Sciences [NIEHS] National Toxicology Program [NTP] U.S. Food and Drug Administration [FDA] Tox21 Assay Overview: Compound auto fluorescence often interferes with screening of the compound library against various biological targets and signaling pathways. Some of these compounds may have fluorophoric properties. Such properties may interfere with the assay outputs resulting in false positives and/or negatives. To decrease such complications and ensure the compound activities are relevant in terms of biological response, the Tox21 10K compound library was screened for auto fluorescence. From the fluorophores used as reporter signals in our screening assays, the auto fluorescence equivalencies of compounds against three fluorophores have been evaluated: Triamterene, Fluorescein and Rose Bengal sodium for blue, green and red fluorescence, respectively. The fluorescence intensities were measured using Excitation/Emission wavelengths at 405/460nm, 485/535nm and 540/590nm for blue, green and red labels, respectively. This assay includes the blue fluorescence data.
Tox21 Assay Protocol Summary: 5 uL of culture medium (MEM containing 10% FBS) per well was dispensed into black wall/clear bottom 1536-well plates using a Multidrop Combi Dispenser (ThermoFisher Scientific, Waltham, MA). After 23 nL compound or DMSO vehicle was transferred into assay plate by a pintool work station (Kalypsys, San Diego, CA), fluorescence intensities in the assay plates were measured by an Envision (PerkinElmer, Shelton, CT) plate reader using three labels for measuring blue, green and red fluorescence at […] 460, 535 and 590nm respectively.
Consider `O=C(O)c1c(Cl)cccc1Cl`, for which the Potency entry was “inactive”.
The same measure, in the same setting: the same measure for `O=C(Nc1cccc([N+](=O)[O-])c1)c1cc2ccccc2cc1O`: “inactive”.
Same read-out and setting: the same measure for `O=c1cc(-c2ccc(O)cc2)oc2cc(O)cc(O)c12`: “inactive”.
Still for that read-out and setting: the same measure for `CN(C/C=C/C#CC(C)(C)C)Cc1cccc2ccccc12`: “inactive”.
With `On1ccccc1=S`, the Potency entry is “inactive”.
For the compound `Oc1cc2ccccc2c2ccccc12`, the Potency entry is “inactive”.
On the same count and under the same terms, the same measure for `Cc1cc(N)c(S(=O)(=O)O)cc1Cl`: “inactive”; for `CCc1cc(SCc2sc(-c3ccc(C(F)(F)F)cc3)nc2CN2CCN(c3ccc(OC)cc3)CC2)ccc1OCC(=O)O`: “inactive”.
Still for that read-out and setting: the entry for `NNc1nc(-c2ccccc2)cs1` is “inactive”.
On to `O=C1CCCCCN1SSN1CCCCCC1=O`, for which the Potency entry was “inactive”.
Still for that read-out and setting: the same measure for `CSc1ccc(C(=O)c2[nH]c(=O)[nH]c2C)cc1`: “inactive”; for `O=S1(=O)CC(Cl)(Cl)C(Cl)(Cl)C1`: “inactive”.
Consider `Cc1nc(-c2ccc3c(c2)CCN(CCC2CCC(NC(=O)/C=C/c4ccc(F)cc4)CC2)CC3)no1` (stereo not given), for which the Potency result is “inactive”.
Consider `CC/C(=C(\c1ccc(O)cc1)c1ccc(OCCN(C)C)cc1)c1ccccc1`, for which the Potency entry is “inactive”.
Take `COc1ccc(C(=O)/C(Br)=C\C(=O)O)cc1`: the Potency entry is “inactive”.
Consider `Cc1ccc(O)c2ncccc12`, for which the Potency entry is “inactive”.
Still for that read-out and setting: the entry for `CN(C)[C@@H]1C(=O)C(C(N)=O)=C(O)[C@@]2(O)C(=O)C3=C(O)c4c(O)ccc(Cl)c4[C@@H](O)[C@H]3C[C@@H]12` is “inactive”; for `O=C1C=CC(=O)N1c1ccc(Cc2ccc(N3C(=O)C=CC3=O)cc2)cc1` it is “inactive”; for `CC(=O)S[C@@H]1CC2=CC(=O)CC[C@]2(C)[C@H]2CC[C@@]3(C)[C@@H](CC[C@@]34CCC(=O)O4)[C@H]12` it is “inactive”.
Still for that read-out and setting: the same measure for `C[n+]1cc2c3c(ccc2c2ccc4cc5c(cc4c21)OCO5)OCO3`: “inactive”; for `CCCCN(CCCC)c1ccc(C(=O)c2ccccc2C(=O)O)c(O)c1`: “inactive”; for `O=C1c2c(O)ccc(Nc3ccc(CCO)cc3)c2C(=O)c2c([N+](=O)[O-])ccc(O)c21`: “inactive”.
The same measure, in the same setting: the same measure for `O=C1Cc2cc(CCN3CCN(c4nsc5ccccc45)CC3)c(Cl)cc2N1`: “inactive”; for `CCc1cc(Cc2cc(CC)c(N)c(CC)c2)cc(CC)c1N`: “inactive”.
With `CCCCCCCCCCCC(=O)NCCCN(C)C`, the Potency entry is “inactive”.
Same read-out and setting: the same measure for `CCCCCCCCCCCCCCCS(=O)(=O)Oc1ccccc1`: “inactive”; for `Oc1cccc2cc3cccc(O)c3c(O)c12`: “inactive”; for `CCN(CC)CCNC(=O)c1c(C)[nH]c(/C=C2\C(=O)Nc3ccc(F)cc32)c1C`: “inactive”.
`N=C1C=CC(=C(c2ccc(N)cc2)c2ccc(N)cc2)C=C1`: the Potency entry was “inactive”.
Consider `CNC(=O)c1ccccc1`, for which the Potency result was “inactive”.
Regarding `CCCCCCCCCCCCCCCC[N+](C)(C)CCN(Cc1ccc(OC)cc1)c1ncccn1`, the fluorescence, % of fluorescent control was -0.0338% [at 18.6 µM] (inactive).
As for `CCCCN(CCCC)C(=O)N(CCCC)CCCC`, the Potency result was “inactive”.
Same read-out and setting: the entry for `CCCCN1CCCC[C@H]1C(=O)Nc1c(C)cccc1C` is “inactive”.
The same measure, in the same setting: the entry for `CCOc1nc2cccc(C(=O)OC(C)OC(=O)OC3CCCCC3)c2n1Cc1ccc(-c2ccccc2-c2nn[nH]n2)cc1` (stereo not given) is “inactive”; for `CCCCCCCCNC(C)C(O)c1ccc(SC(C)C)cc1` (stereo not given) it is “inactive”.
Same read-out and setting: the same measure for `CCN(C(=O)N(CC)c1ccccc1)c1ccccc1`: “inactive”; for `O=C(O)c1ccc(Cl)c(Cl)c1`: “inactive”; for `Cc1ccc(-n2nc(C(C)(C)C)cc2NC(=O)Nc2ccc(OCCN3CCOCC3)c3ccccc23)cc1`: “inactive”.
As to `CCCCCCCCCCCCCCCC(=O)OC[C@H](O)[C@H]1OC(=O)C(O)=C1O`, the Potency entry was “inactive”.
`O=C(Oc1cccc2cccnc12)c1ccccc1`: the Potency entry is “inactive”.
